Common to all, as to assay: log2 ratio of Biotin-Ahx-Ub-VS probe labelling (fragment/DMSO); higher = less target engagement (more negative = stronger competition), active = hit call of the paper (q ≤ 0.05, log2 ratio ≤ -1)
Holding throughout (conditions): compound concentration: 200 uM; treatment time: 3 h

In assay [1] the target is T1, USP19 (UniProt O94966).
T1 sequence (whole entry): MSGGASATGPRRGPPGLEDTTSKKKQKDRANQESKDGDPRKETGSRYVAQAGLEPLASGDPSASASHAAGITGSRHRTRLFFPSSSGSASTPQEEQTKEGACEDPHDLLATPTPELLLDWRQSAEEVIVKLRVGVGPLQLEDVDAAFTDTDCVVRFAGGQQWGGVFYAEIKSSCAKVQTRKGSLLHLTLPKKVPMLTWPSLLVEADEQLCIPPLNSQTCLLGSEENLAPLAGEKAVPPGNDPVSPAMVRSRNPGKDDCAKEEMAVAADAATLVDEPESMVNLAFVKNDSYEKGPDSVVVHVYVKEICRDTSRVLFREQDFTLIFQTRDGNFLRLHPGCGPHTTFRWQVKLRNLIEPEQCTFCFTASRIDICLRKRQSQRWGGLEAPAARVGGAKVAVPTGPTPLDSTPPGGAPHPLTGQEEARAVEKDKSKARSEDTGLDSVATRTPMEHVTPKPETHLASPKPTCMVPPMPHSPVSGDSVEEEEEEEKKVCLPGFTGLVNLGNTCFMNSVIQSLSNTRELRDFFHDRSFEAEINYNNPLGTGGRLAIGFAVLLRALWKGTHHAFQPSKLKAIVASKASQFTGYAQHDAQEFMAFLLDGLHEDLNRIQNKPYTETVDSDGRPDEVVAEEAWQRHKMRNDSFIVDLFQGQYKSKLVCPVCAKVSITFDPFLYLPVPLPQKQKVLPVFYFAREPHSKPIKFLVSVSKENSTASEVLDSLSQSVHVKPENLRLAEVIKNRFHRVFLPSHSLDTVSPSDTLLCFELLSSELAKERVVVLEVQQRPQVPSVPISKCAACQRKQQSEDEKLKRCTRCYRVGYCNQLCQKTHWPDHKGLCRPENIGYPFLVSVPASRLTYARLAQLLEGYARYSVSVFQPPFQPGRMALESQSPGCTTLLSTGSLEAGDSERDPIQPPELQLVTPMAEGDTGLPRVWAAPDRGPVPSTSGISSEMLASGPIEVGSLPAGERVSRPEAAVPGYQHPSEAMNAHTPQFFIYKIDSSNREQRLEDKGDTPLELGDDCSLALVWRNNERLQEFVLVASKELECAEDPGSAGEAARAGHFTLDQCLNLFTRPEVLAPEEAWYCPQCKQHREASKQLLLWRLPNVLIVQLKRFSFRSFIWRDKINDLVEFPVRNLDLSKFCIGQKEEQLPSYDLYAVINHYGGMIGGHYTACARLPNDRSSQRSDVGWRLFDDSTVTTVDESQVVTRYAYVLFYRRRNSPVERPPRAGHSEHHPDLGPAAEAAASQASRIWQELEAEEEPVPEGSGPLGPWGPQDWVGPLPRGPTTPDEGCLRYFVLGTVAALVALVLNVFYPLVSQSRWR
In outline: (§1)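 Triplicate samples of HEK293T lysate, 495 µg each, received fragment at 200 µM or vehicle for 3 h, followed by Biotin-Ahx-Ub-VS (0.5 µM final) for 1 h. After NeutrAvidin enrichment of labelled DUBs and LysC/trypsin digestion, peptides were run by diaPASEF LC-MS/MS. The values are average log2 fragment/vehicle ratios from global-median-normalised Spectronaut label-free quantities, tested by unpaired t-test on proteins having ≥2 unique peptides.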

Assay [2] concerns the target USP24 (UniProt Q9UPU5). The gist of the method: as §1
Assay [3] deals with T2, USP25 (UniProt Q9UHP3).
T2 sequence (whole entry): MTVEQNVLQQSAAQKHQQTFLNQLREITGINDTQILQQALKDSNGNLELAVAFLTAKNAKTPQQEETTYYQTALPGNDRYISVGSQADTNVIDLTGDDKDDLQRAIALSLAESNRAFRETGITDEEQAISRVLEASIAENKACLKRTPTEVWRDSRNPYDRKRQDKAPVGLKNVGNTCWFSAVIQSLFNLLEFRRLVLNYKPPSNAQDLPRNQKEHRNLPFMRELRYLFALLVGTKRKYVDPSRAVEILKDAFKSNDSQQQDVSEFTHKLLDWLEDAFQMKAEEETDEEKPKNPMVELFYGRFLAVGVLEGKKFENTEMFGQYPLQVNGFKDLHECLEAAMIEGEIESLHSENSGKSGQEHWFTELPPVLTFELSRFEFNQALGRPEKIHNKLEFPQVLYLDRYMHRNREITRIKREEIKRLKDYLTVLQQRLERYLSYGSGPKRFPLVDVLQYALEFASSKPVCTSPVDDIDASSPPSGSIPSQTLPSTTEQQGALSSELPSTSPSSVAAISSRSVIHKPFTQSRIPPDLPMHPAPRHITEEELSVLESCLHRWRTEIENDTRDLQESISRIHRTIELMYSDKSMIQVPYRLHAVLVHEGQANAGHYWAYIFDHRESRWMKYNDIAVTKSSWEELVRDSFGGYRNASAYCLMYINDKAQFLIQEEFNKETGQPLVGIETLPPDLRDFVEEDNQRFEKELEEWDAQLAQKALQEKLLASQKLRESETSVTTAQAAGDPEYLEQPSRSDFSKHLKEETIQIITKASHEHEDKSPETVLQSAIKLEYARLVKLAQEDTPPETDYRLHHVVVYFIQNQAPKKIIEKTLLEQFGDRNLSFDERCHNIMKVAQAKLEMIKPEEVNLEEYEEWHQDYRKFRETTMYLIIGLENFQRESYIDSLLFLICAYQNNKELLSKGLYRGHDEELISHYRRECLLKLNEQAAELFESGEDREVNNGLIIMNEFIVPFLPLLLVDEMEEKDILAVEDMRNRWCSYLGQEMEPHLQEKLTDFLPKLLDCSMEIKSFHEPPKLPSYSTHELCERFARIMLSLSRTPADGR
The gist of the method:
as §1

Assay [4] addresses T3, USP28 (UniProt Q96RU2).
T3 sequence (whole entry): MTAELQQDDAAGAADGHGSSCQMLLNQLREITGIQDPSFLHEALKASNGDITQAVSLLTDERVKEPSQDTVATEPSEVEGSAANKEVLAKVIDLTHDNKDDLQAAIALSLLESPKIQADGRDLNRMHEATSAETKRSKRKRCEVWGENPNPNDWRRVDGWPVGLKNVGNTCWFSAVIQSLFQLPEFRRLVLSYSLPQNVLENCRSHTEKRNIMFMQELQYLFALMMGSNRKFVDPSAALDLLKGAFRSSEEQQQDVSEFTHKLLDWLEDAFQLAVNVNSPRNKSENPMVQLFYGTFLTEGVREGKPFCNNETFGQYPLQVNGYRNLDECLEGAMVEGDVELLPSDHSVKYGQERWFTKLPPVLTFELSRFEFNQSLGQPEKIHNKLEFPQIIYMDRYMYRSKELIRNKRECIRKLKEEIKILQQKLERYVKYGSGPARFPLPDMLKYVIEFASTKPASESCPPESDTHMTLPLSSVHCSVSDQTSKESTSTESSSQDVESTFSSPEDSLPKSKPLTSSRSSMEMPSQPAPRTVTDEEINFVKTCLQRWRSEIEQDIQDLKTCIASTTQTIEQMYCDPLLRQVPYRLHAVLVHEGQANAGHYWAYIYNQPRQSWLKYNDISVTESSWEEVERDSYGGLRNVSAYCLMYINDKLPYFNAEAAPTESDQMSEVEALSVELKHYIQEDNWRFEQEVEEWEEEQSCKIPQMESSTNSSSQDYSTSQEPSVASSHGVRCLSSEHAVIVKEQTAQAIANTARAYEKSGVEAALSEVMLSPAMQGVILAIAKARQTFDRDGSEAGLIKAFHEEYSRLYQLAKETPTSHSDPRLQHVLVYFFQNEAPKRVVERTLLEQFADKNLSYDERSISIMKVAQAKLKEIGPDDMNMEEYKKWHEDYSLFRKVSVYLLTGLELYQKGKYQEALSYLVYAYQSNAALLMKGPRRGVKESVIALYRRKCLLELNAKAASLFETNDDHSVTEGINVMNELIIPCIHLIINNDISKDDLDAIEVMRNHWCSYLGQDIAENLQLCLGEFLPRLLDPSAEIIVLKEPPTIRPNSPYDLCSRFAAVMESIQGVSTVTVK
In outline: as §1

Unmarked numbers belong to inactive results.

USP24, sequence (Q9UPU5 whole entry): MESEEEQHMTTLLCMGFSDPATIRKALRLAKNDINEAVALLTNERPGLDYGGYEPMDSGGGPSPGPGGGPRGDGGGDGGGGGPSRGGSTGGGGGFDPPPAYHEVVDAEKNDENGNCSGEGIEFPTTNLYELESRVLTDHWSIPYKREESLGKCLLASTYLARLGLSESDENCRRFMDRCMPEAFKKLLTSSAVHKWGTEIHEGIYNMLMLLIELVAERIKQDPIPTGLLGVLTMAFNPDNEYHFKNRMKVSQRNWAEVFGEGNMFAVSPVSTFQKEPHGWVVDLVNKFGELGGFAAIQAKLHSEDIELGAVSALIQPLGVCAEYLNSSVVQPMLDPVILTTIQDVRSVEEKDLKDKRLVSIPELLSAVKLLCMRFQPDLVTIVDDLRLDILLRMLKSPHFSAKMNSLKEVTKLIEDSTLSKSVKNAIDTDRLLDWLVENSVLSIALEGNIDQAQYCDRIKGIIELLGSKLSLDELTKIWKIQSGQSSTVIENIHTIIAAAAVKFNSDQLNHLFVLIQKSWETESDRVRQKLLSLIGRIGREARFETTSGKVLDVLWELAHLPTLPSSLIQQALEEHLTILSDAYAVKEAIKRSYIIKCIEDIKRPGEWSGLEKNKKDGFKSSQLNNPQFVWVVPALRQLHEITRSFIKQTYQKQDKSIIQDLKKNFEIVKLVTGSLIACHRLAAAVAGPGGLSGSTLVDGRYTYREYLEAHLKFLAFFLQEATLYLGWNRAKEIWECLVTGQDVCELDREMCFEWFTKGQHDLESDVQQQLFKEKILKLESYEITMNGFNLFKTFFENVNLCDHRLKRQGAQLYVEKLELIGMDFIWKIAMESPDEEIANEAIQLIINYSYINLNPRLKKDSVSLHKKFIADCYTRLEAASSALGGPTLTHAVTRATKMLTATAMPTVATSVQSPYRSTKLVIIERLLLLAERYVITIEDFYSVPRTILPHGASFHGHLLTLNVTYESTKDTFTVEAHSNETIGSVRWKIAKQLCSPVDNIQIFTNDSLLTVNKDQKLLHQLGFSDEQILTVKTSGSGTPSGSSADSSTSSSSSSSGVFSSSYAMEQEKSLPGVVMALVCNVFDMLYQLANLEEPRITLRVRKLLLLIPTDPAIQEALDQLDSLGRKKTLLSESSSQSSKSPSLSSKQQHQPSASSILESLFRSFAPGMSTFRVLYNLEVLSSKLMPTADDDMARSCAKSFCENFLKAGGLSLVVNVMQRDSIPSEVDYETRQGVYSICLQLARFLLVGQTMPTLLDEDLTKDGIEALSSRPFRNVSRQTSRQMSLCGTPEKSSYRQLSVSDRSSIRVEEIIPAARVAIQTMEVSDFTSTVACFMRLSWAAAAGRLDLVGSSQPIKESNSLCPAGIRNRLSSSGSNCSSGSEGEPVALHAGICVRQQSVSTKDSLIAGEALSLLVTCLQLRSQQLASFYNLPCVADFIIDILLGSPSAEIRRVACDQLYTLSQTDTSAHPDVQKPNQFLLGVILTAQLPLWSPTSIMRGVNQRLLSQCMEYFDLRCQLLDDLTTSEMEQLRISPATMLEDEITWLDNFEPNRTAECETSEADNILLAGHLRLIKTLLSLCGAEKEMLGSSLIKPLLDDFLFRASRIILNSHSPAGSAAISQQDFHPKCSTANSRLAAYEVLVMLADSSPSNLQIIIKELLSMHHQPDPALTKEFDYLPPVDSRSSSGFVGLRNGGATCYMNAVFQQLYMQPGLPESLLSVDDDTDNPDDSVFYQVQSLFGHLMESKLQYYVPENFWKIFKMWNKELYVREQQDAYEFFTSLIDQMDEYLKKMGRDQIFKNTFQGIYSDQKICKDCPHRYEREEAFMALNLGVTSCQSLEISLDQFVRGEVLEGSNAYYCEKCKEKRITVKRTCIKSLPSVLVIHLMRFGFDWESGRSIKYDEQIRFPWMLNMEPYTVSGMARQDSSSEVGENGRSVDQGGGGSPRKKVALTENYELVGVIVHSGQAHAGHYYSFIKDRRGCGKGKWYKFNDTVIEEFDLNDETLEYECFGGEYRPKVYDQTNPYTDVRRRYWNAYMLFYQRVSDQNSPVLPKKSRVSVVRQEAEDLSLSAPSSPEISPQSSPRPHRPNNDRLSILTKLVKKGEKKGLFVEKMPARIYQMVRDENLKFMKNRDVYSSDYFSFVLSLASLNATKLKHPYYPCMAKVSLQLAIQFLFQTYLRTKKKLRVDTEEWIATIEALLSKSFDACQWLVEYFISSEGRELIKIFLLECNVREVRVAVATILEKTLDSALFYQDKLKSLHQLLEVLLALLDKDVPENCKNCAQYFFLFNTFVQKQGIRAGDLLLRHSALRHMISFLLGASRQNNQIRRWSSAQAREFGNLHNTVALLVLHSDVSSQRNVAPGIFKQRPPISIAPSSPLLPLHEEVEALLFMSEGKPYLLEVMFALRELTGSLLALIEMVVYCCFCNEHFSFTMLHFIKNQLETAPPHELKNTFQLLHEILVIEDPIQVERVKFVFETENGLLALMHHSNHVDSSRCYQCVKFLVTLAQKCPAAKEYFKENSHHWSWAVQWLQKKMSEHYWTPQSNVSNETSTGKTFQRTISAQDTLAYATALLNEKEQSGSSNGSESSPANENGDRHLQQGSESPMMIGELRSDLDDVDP

Turning to `CC1CN(c2ccc(NC(=O)CCl)cc2)CC(C)O1` (centres undefined), the “log2 ratio of Biotin-Ahx-Ub-VS probe labelling” value in assay [1] was -0.126; in assay [2], -0.205; in assay [3], -1.58 (active); in assay [4], -1.57 (active).

(Values after the supplement of paper PMC11732987, “Enantioselective OTUD7B fragment discovery through chemoproteomics screening and high-throughput optimisation” (Communications Chemistry, 2025).)
